Source: ChEMBL document CHEMBL5308541, “MAIP: An Open-Source Tool to Enrich High-Throughput Screening Output and Identify Novel, Druglike Molecules with Antimalarial Activity” (ACS Med Chem Lett, 2023)
Screen size: about 150,000 compounds; about 540 (0.36%) showed an effect of 50% or more. The list comes from a sample in which strong results are over-represented; it also holds similar structures and randomly drawn compounds.

These molecules were tested on Plasmodium falciparum (assay: Primary screen in NF54 nanoGlo assay, in single point, at 2uM, 72h; a lower Z score goes with more inhibition). Settings: timepoint 72 hour.
Assay type: functional, Erythrocyte

| Compound | % Inhibition | Z score |
| --- | --- | --- |
| Cc1nc(N2CCN(CC(=O)NC3CCCCC3)CC2)c2cc[nH]c2n1 | -11% | 2.32 |
| CNc1nc(N2CCN(CC(=O)NC3CCCCC3)CC2)nc2ccccc12 | 80% | -14.07 |
| CCN1CCC[C@@H]1CN(CCN(C)C)C(=O)c1ccc(-c2cncnc2)cc1F | 2% | -0.24 |
| N[C@H]1CC[C@@H](NC2CCN(c3ccc(F)c(F)c3)CC2)CC1 | 53% | -9.21 |
| Fc1ccc(N2CCC(N[C@@H]3COC4(CCNCC4)C3)CC2)cc1F | 23% | -4.05 |
| CCc1ccc(Nc2nc(C(=O)NCCc3c[nH]cn3)nc3ccccc23)cc1 | 7% | -1.15 |
| COCCN1CCC(CN(C)C(=O)c2ccc(-c3cncc(N)c3)cc2)CC1 | 2% | -0.4 |
| COc1ccc(-c2cncc(C(=O)NCC3CCN(CCN(C)C)CC3)c2)cc1 | 94% | -16.22 |
| Cn1ccc2c(-c3cccc4c(N)ccnc34)ccnc21 | 6% | -1.24 |
| Cc1cc(O)c(Cl)cc1-c1ccc2ncnc(N)c2c1 | -5% | 0.82 |
| Cc1cc(O)c(Cl)cc1-c1cccc2c(N)ccnc12 | 82% | -14.53 |
| Cc1cc(O)c(Cl)cc1-c1ccc2nccc(N)c2c1 | 91% | -15.94 |
| Cc1cc(O)c(Cl)cc1-c1ncnc2[nH]ccc12 | 1% | -0.29 |
| OC[C@H](CNCc1cc2ccc(F)cc2[nH]1)c1ccccc1Cl | 41% | -6.28 |
| O[C@@H](CNCc1cc2cc(Cl)c(Cl)cc2[nH]1)c1ccc(F)cc1 | 76% | -13.27 |
| CC(CNc1nc(NCC(C)N2CCOCC2)c2cc(Cl)ccc2n1)N1CCOCC1 (stereo unspecified) | 78% | -13.62 |
| CCN1CCN(CCOc2ccccc2CN(C)Cc2cccc3cnccc23)CC1 | 7% | -1.54 |
| CN1CCN(CCOc2ccccc2CN(C)Cc2cc3cc(F)ccc3[nH]2)CC1 | 73% | -14.51 |
| COc1ccc(-c2ccnc(C3CCN(c4ccnc(C#N)n4)CC3)n2)cc1 | -1% | 0.14 |
| c1cc(N2CCOCC2)nc(C2CCN(CC34CNCC3C4)CC2)n1 (stereo unspecified) | -8% | 1.26 |
| c1ccc(-c2ccnc(C3CCN(CC45CNCC4C5)CC3)n2)cc1 (stereo unspecified) | 89% | -13.57 |

| Compound | % Inhibition | Z score |
| --- | --- | --- |
| O=C(NCc1cccc(-c2cccnc2)c1)N[C@H]1CCN(C2CCCCC2)C1 | 51% | -7.77 |
| C[C@H]1CN(C2CCOCC2)CCN1C(=O)NCc1cccc(-c2cccnc2)c1 | -1% | 0.29 |
| CC(C)c1ccc(-c2nc(CN3CCCCC3)cc(CN3CCCCC3)c2O)cc1 | 90% | -15.77 |
| Cc1ccc(Nc2ncc(-c3ccc(Cl)c(OC(F)(F)F)c3)cn2)cc1 | -5% | 1 |
| CCN1CCN(c2ccc(CNCc3cccc(O)c3)cc2F)CC1 | 90% | -19.29 |
| CN1CCCN(Cc2ccc(CNCc3cccc(O)c3)cc2)CC1 | 17% | -3.36 |
| Cc1nc2ccccc2c(O)c1CC[C@H](C)NC1CCNCC1 | -3% | 0.51 |
| CCCCN(C)C[C@@H](C)NC(=O)CCCN1CCN(c2ccccc2)CC1 | -5% | 1.09 |
| Cc1ccc(-c2cc(C(=O)NC3CCN(C4CCN(C)CC4)CC3)n[nH]2)cc1C | 95% | -16.77 |
| CN1CCC(N2CCC(NC(=O)c3ccncn3)CC2)CC1 | -17% | 2.56 |
| Cc1ccc(-c2cc(C(=O)N[C@H]3CCCN(C4CCN(C)CC4)C3)n[nH]2)s1 | 5% | -0.79 |
| Cn1cc(CNC[C@H](O)c2ccc(F)c(F)c2)c(-c2cc3ccccc3o2)n1 | 19% | -3.4 |
| CCc1oc2ccccc2c1CNC[C@H](O)c1ccc(Cl)cc1 | 98% | -19.37 |
| C[C@](O)(CNS(=O)(=O)c1c[nH]c2ncccc12)C(c1ccccc1)c1ccccc1 | 4% | -0.63 |
| CN([C@@H](c1ccccc1)c1ccccc1Br)S(=O)(=O)c1c[nH]c2ncccc12 | 60% | -11.93 |
| Cc1ccc2[nH]cc(-c3cc(N4CCCCC4)ncn3)c2c1 | 11% | -2.17 |
| C[C@@H](c1cccc(-c2cc(N3CCOCC3)nc(N)n2)c1)N1CCCC1 | -1% | 0.25 |
| Cc1ccc2[nH]cc(-c3cc(N4CCOCC4)nc(N)n3)c2c1 | 52% | -10.41 |
| NC(=O)c1ccc(CNC(=O)NCC[C@H](O)c2ccccc2)o1 | -10% | 1.46 |
| CC(C)(O)C#Cc1ccc(CN(CC2CCN(C3CCCC3)CC2)C[C@H]2CCCO2)cc1 | -11% | 1.92 |
| CC(C)N1CCN(CCCN2CCN(C)C3(CCCCC3)C2)CC1 | 3% | -0.69 |

| Compound | % Inhibition | Z score |
| --- | --- | --- |
| Cc1cc(N2CCC(N(C)Cc3ncc(-c4ccccc4C)o3)CC2)nc(C)n1 | -3% | 0.66 |
| CN1CCC(Oc2ccc(NCc3ccc(N(C)C)nc3)cn2)CC1 | -17% | 3.56 |
| CN1CCC(Oc2ccc(NC(=O)c3cn4ccnc4s3)cn2)CC1 | 90% | -15.87 |
| CN1CCC(CNC2CC3CC(C2)N(C(=O)OC(C)(C)C)C3)CC1 (stereo unspecified) | 72% | -15.46 |
| COc1cc2nc(-c3cc(Cl)c(O)cc3C)nc(N)c2cc1OC | 2% | -0.41 |
| COc1cc2nc(-c3ccc(F)c4cccnc34)nc(N)c2cc1OC | 96% | -14.63 |
| COc1ccnc(CN2CC[C@H](Nc3ncccn3)C2)c1OC | -5% | 0.75 |
| Cc1nc(C)c(C)c(N2CC(OCc3ccccc3)C2)n1 | -11% | 1.9 |
| COCC1CCN(c2ccnc3cc(F)ccc23)CC1 | 7% | -1.37 |
| COc1ccc2nccc(N3CCC(O)CC3)c2c1 | 5% | -0.83 |
| COc1ccc2c(N3CC[C@H](CN4CCCC4)C3)ccnc2c1 | 91% | -15.93 |
| CN1CCN(C[C@H]2CCCN(C(=O)c3ccnc4ccccc34)C2)CC1 | 5% | -1.03 |
| CN1CCN(CC2CCN(c3ccnc4ccccc34)CC2)CC1 | 98% | -16.96 |
| CC1(N2CCC2)CCC(NC[C@H]2CCN(Cc3ccccc3)C2)CC1 (stereo partly specified) | 73% | -12.59 |
| CC(=O)N1CCC(CNC2CCC(C)(N3CCCC3)CC2)CC1 (stereo unspecified) | -10% | 1.74 |
| c1ccc(CN2CCC[C@H](CNC3CCN(c4ccc5c(c4)OCO5)CC3)C2)cc1 | 14% | -2.53 |
| Nc1ccnc2ccc(-c3ccc(C(=O)NCC4CCOCC4)cc3)cc12 | 83% | -16.44 |
| OC1CN(c2ccnc3ccccc23)CCC1N1CCN(c2ccccn2)CC1 (stereo unspecified) | -7% | 1.2 |
| CCCCN1CCC(NC(=O)c2c[nH]c3ncccc23)CC1 | -8% | 1.66 |
| O=C(NC1CCN(CCOc2ccc(Cl)cc2)CC1)c1c[nH]c2ccncc2c1=O | 94% | -14.22 |
| CCCc1cc(NCC2(N3CCN(C)CC3)CCCCC2)n2nccc2n1 | -3% | 0.64 |

| Compound | % Inhibition | Z score |
| --- | --- | --- |
| CNc1cc([C@H]2C[C@@H](NC3CC(C)(C)NC(C)(C)C3)C2)ncn1 | 11% | -1.95 |
| CNc1nc(N[C@H]2CCCN(Cc3ccc(Cl)cc3)C2)nc2c1CCC2 | 49% | -8.5 |
| Cc1cc(N2CCC(NC3CCCC3Cc3ccc(F)cc3)CC2)nc(N)n1 (stereo unspecified) | 96% | -14.52 |
| Cc1cc(N2CCC(N(C)Cc3ccc4nsnc4c3)CC2)nc(N)n1 | 18% | -3.91 |
| Cc1cc(N2CCC(NCc3ccc(C(F)(F)F)cc3F)CC2)nc(N)n1 | 10% | -2.1 |
| CN(C)c1ncc(CN2CCN(c3nsc4ccccc34)CC2)cn1 | 5% | -0.94 |
| O=C(Nc1cnc2c(c1)COCC2)c1cc2c(OC(F)(F)F)cccc2[nH]1 | 93% | -14.17 |
| CN(c1ccccc1)c1ccc(CN2CCN([C@H]3CCNC3)CC2)cc1 | 68% | -13.59 |
| Cc1ocnc1CNC[C@H](O)c1ccc(Cl)c(Cl)c1 | 94% | -18.67 |
| Cn1nc(C(=O)Nc2cnc(CC3CC3)nc2)cc1C(F)(F)F | 1% | -0.26 |
| CCC(=O)N1CC[C@H](Nc2cc(C)nc3ccccc23)C1 | -8% | 1.36 |
| CCCN1CCC(Nc2cc(C)nc3ccccc23)CC1 | 58% | -8.81 |
| Cc1ccc2[nH]c(-c3cc4n(n3)CCN(c3ccnc(N)n3)C4)nc2c1C | 84% | -16.64 |
| CN1CCC(N(C)C[C@H](Nc2ncnc3ccccc23)c2ccccc2)CC1 | 98% | -17.15 |
| C[C@](O)(CN1CCC(NCc2ccccc2)CC1)C(F)(F)F | -6% | 0.96 |
| COc1ccccc1N1CCN(C2CCN(c3ccc(C(=O)N[C@@H](C)c4ccccc4)cc3)CC2)CC1 | -11% | 1.99 |
| OC1(c2ccc(Cl)cc2)CCN(C[C@@H]2CCCN3CCCC[C@H]23)CC1 | 82% | -16.27 |
| COCCNc1nc(N[C@@H](C)c2ccccc2)c2ccccc2n1 | 52% | -11.2 |
| CC(CCO)CNc1nc(NCC(C)CCO)c2ccccc2n1 (stereo unspecified) | 1% | -0.17 |
| CCNc1nc(NCc2ccccc2)c2cn[nH]c2n1 | -6% | 1.21 |
